SMILES strings stand for the structures. Results filed as inconclusive are left out. Calls of active or inactive are those of the source. Calls come from the whole dose curve; as a rule, active = well fitted inhibition curve with a large enough effect; inconclusive = small, poorly fitted or top-dose-only effect; inactive = flat fitted curve, though single readings scatter.

The values below come from PubChem BioAssay (NCATS).
% is set by controls: 0 for no effect and ±100 for the full control effect; potency is the fitted concentration of half-maximal effect.

This test has as its system CRL-7250. Put plainly: Cytotoxic Profiling of Annotated Libraries Using Quantitative High-Throughput Screening (AID 1296008). Note: nearly all actives have a fitted effect of over 60% in size. The conditions noted are these: Five cell lines viability, CellTiter-Glo ATP luminescence, 48-72 h; max response: stronger effect = lower value. The method in brief:
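Cells exposed to compounds for 48 or 72 hr at 37 degrees Celsius. Viability read as ATP-coupled luminescence with CellTiter-Glo after 10 min at room temperature.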
For orientation: In ATP-based viability assays light output follows the ATP content of the culture.
As for `O=C(NCCCCN1CCN(c2cccc(Cl)c2Cl)CC1)c1cc2ccccc2s1`, the max response is -20.7% (inactive).

For `C/C=C/[C@@H]1C=C[C@@H]2C[C@H](C)CC[C@H]2[C@]1(C)/C(O)=C1/C(=O)[C@@H](CO)N(C)C1=O`, the call was inactive.

Regarding `CNc1nc(NCc2ccc(NS(C)(=O)=O)cc2Cl)cc(-c2ccccn2)n1`, the Potency is 20.6 µM (active).

In the case of `N#CC(CCCN1CCN(/N=C/c2cccnc2)CC1)(c1ccccc1)c1ccccc1`, the max response was -20.5% (inactive).

Regarding `CCc1cc2c(cc1CC)CC(NCC(O)c1ccc(O)c3[nH]c(=O)ccc13)C2` (centres undefined), the compound was classed as inactive.

`CC(=O)OC1C(OC(=O)c2ccccc2)C2C(=C(C)CCC2(C)C)C23CCC(C)(C2)C(=O)CC13` (centres undefined): the max response was -34.2% (inactive).

For `CCCc1cc(C)n(C)c(=O)c1CN(C)C(=O)c1cc(-c2ccc(N3CCN(C(C)C)CC3)nc2)cc2c1cnn2C(C)C`, the max response is -1.11% (inactive).

As for `COC(=O)c1cc(Br)cnc1N1CCC(NC2CCCCC2)C(O)C1` (centres undefined), the compound was called inactive.

As to `Cc1ccc(C2(C(=O)N3CCC(n4nc(-c5ccccc5)oc4=O)CC3)CC2)cc1`, the max response was -18.3% (inactive).

For `Cc1c(C2=CCN(C(=O)N(C)C(C)C)CC2)nnn1-c1cccnc1F`, the max response was -2.94% (inactive).

Take `NC(N)=NC(=O)c1cnn(-c2cccc3ncccc23)c1C1CC1`: the max response is -23.8% (inactive).

Consider `CC1(C)OC[C@H](NC(=O)Nc2ccc(Br)cc2Br)[C@H](c2ccccc2)O1`, for which the compound was classed as inactive.

Consider `O=C(Nc1ccccc1)c1ccc(Nc2nnc(-c3ccc(O)cc3)c3ccccc23)cc1`, for which the max response is -21.4% (inactive).

In the case of `CCCc1ccc(OCC(=O)N(Cc2nc(-c3cccnc3)no2)C(C)C)cc1`, the Potency was 23.1 µM (active).

With `C/C(=C/C=C\C=C\Cc1cnco1)[C@@H](O)C(C)(C)C(N)=O`, the max response was 0.0485% (inactive).

`CCC(C)CNCC(=O)N1CCC2SC=CC2C1COc1cccc(C)c1` (centres undefined): the max response is -4.73% (inactive).

For `CNC(=O)c1cc(Oc2ccc(NC(=O)c3cccc(C(F)(F)F)c3)cc2)ccn1`, the max response was -16.9% (inactive).

With `CC(F)(F)CN1CCOc2c(nn(-c3ccccc3Cl)c2-c2ccc(Cl)cc2)C1=O`, the outcome was inactive.

As for `COc1cc(CN(CCN)C(=O)c2cccs2)ccc1OCc1ccccc1`, the max response was 4.59% (inactive).

As for `CO[C@H]1[C@@H](O)[C@H](O[C@H]2CC[C@@]3(C)C(CCC4C3CC[C@]35COC6(COC(=O)C6)C3CCC45O)C2)O[C@@H](C)[C@@H]1OC1OC(CO)C(OC2OC(CO)C(O)C(O)C2O)C(O)C1O` (some centres undefined), the Potency is 3.48 µM (active).

Consider `O=C1c2ccc(Nc3ccc(F)cc3F)cc2CCc2ccc(OCC(O)CO)cc21` (centres undefined), for which the max response was -2.8% (inactive).

Consider `O=S(=O)(c1ccccc1)N(CC(F)(F)F)c1ccc(C(O)(C(F)(F)F)C(F)(F)F)cc1`, for which the result was inactive.

With `CCC(C)CNCC(=O)N1CCc2sccc2C1COc1cccc(C)c1` (centres undefined), the max response was -0.461% (inactive).

For `COc1cc(C(C)C)c(Oc2cnc(N)nc2N)cc1I`, the max response is -1.85% (inactive).

In the case of `Cc1cc(C)cc(-c2cnc3cc(Cl)c(-c4cccc(O)c4)cc3c2OCCCN)c1`, the max response was 3.3% (inactive).

Turning to `C=CC(C)(O)CC/C=C(\C)C(=O)OC1C(O)C(CO)OC(OC(=O)C23CCC(C)(C)CC2C2=CCC4C5(C)CCC(OC6OC(COC7OCC(OC(C)=O)C(O)C7OC7OC(COC(C)=O)C(O)C(O)C7OC(C)=O)C(O)C(O)C6OC6OCC(O)C(O)C6O)C(C)(C)C5CCC4(C)C2(C)C(O)C3O)C1OC1OCC(OC2OCC(O)C(OC3OCC(O)C(O)C3O)C2O)C(O)C1O` (centres undefined), the Potency was 0.891 µM (active).

As for `CCc1cccc(CC)c1-n1c(C=C(C)C)c(C(=O)N2CCNCC2)cc(-c2nc(-c3ccc(C(F)(F)F)cc3)cs2)c1=O`, the compound was called inactive.

In the case of `Cc1nc(Nc2ccc(F)cc2)nc(N2CCc3ccccc3C2C)c1C` (centres undefined), the max response is -9.52% (inactive).

For the compound `CCCn1ncc(CN2CCCC(C(=O)c3cccc(OC(C)C)c3)C2)c1C` (centres undefined), the max response is -26.8% (inactive).

Consider `Cc1ccc(N2CCN(CCC3NC(=O)c4ccccc43)CC2)cc1C` (centres undefined), for which the max response was 4.52% (inactive).

On to `COc1ccc(S(=O)(=O)Nc2c(C)cc(C)cc2C)cc1`, for which the compound was classed as inactive.

For `O=C(NS(=O)(=O)c1ccc(Br)s1)c1ccc(Cl)cc1Cl`, the max response is -22.3% (inactive).

On to `CC1(C)CC[C@]2(C(=O)O)CC[C@]3(C)C(=CCC4[C@@]5(C)C[C@@H](O)[C@H](O)[C@@](C)(CO)C5CC[C@]43C)[C@@H]2[C@@H]1O` (some centres undefined), for which the max response was 2.24% (inactive).

Turning to `COc1cc2c(cc1-c1c(C)noc1C)ncc1[nH]c(=O)n(C(C)c3ccccn3)c12` (centres undefined), the Potency was 5.8 µM (active).
